Values joined by “and” are separate entries in the source; they are usually repeats but may differ in a detail not shown here. Equal entries are not always repeated. The whole screen tested about 5,500 compounds, of which about 2,000 (36%) were called active. Inconclusive results (about 18%) are left out. Cut-off read from the data, not from the text of the source: active = normalized growth mostly below about 0.91 (no sharp cut-off); inconclusive = no clear call, values can overlap the other calls; inactive = mostly above about 0.92. This is one part of the list.
Test: chemical genetic growth profiling, strain panel (AID 1159580);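 note: tested at 20 µM; growth read once vehicle control cultures reached saturation at 30 °C; 1 = growth at the plate median or of vehicle wells; lower values mean less growth of the strain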
Details: S. cerevisiae deletion strains, growth OD

Measured: normalized growth

Nc1nc(/C(=C/CC(=O)O)C(=O)N[C@@H]2C(=O)N3C(C(=O)O)=CCS[C@H]23)cs1
inactive: locus YAL013W, strain DEP1, hits give low values 0.991 | locus YAL021C, strain ccr4, hits give low values 1.01 | locus YAL026C, strain drs2, hits give low values 1.01 | locus YAL030W, strain snc1, hits give low values 1.02 | locus YBL061C, strain skt5, hits give low values 1 | locus YBR009C, strain hhf1, hits give low values 1.02 | locus YBR021W, strain FUR4, hits give low values 0.982 | locus YBR023C, strain chs3, hits give low values 1.01 | locus YBR171W, strain sec66, hits give low values 1.04 | locus YBR229C, strain ROT2, hits give low values 0.971 | locus YBR231C, strain swc5, hits give low values 1.01 | locus YBR279W, strain paf1, hits give low values 1 | locus YCL011C, strain gbp2, hits give low values 1 | locus YCL016C, strain dcc1, hits give low values 0.99 | locus YCL029C, strain bik1, hits give low values 0.988 | locus YCL061C, strain MRC1, hits give low values 1.01 | locus YCL069W, strain vba3, hits give low values 1 | locus YCR088W, strain abp1, hits give low values 1.01 | locus YDL005C, strain med2, hits give low values 1.01 | locus YDL035C, strain GPR1, hits give low values 1.01 | locus YDL040C, strain nat1, hits give low values 0.997 | locus YDL074C, strain BRE1, hits give low values 1.02 | locus YDL101C, strain DUN1, hits give low values 0.989 | locus YDL134C, strain PPH21, hits give low values 0.988 | locus YDL185W, strain tfp1, hits give low values 0.99 | locus YDL192W, strain arf1, hits give low values 0.983 | locus YDR001C, strain nth1, hits give low values 1.02 | locus YDR069C, strain doa4, hits give low values 1.01 | locus YDR101C, strain arx1, hits give low values 0.99 | locus YDR137W, strain rgp1, hits give low values 1.01 | locus YDR150W, strain NUM1, hits give low values 0.998 | locus YDR159W, strain sac3, hits give low values 1.02 | locus YDR162C, strain NBP2, hits give low values 1 | locus YDR195W, strain ref2 1.01 | locus YDR297W, strain sur2, hits give low values 1.01 | locus YDR318W, strain mcm21, hits give low values 0.996 | locus YDR334W, strain swr1, hits give low values 0.993 | locus YDR335W, strain msn5, hits give low values 1.01 | locus YDR388W, hits give low values 0.992 | locus YDR392W, strain spt3, hits give low values 1.01 | locus YDR502C, strain sam2, hits give low values 0.992 | locus YEL003W, strain gim4, hits give low values 1.01 | locus YEL037C, strain rad23, hits give low values 1 | locus YEL061C, strain CIN8 (second series), hits give low values 1 | locus YEL061C, strain CIN8, hits give low values 0.995 | locus YER015W, strain faa2, hits give low values 1 | locus YER016W, strain bim1, hits give low values 0.998 | locus YER110C, hits give low values 0.978 | locus YER111C, strain swi4, hits give low values 1.01 | locus YER155C, strain BEM2 (second series), hits give low values 1.03 | locus YER155C, strain BEM2, hits give low values 1.04 | locus YER167W, strain BCK2, hits give low values 0.985 | locus YFR010W, strain ubp6, hits give low values 1 | locus YGL078C, strain dbp3, hits give low values 0.995 | locus YGL086W, strain mad1, hits give low values 0.991 | locus YGL167C, strain pmr1, hits give low values 1 | locus YGL173C, strain kem1, hits give low values 1.02 | locus YGL227W, strain vid30, hits give low values 1.01 | locus YGL240W, strain doc1, hits give low values 1.01 | locus YGL248W, strain PDE1, hits give low values 0.978 | locus YGL253W, strain hxk2, hits give low values 1 | locus YGR078C, strain PAC10, hits give low values 1.03 | locus YGR135W, strain pre9, hits give low values 0.991 | locus YGR229C, strain SMI1, hits give low values 0.935 | locus YGR252W, strain gcn5, hits give low values 1.04 | locus YHR013C, strain ard1, hits give low values 0.997 | locus YHR027C, strain rpn1, hits give low values 1.01 | locus YHR030C, strain SLT2, hits give low values 0.99 and 0.989 | locus YHR079C, strain IRE1 (second series), hits give low values 0.998 | locus YHR079C, strain IRE1, hits give low values 0.974 | locus YHR094C, strain hxt1, hits give low values 0.99 | locus YHR129C, strain ARP1, hits give low values 0.989 | locus YHR142W, strain chs7, hits give low values 1.02 | locus YHR200W, strain rpn10, hits give low values 0.992 | locus YIL066C, strain RNR3, hits give low values 0.993 | locus YIL073C, strain SPO22, hits give low values 1.03 | locus YIL125W, strain kgd1, hits give low values 0.994 | locus YIR030C, strain dcg1, hits give low values 0.987 | locus YJL092W, strain hpr5, hits give low values 1 | locus YJL095W, strain BCK1 (second series), hits give low values 1.01 | locus YJL095W, strain BCK1, hits give low values 0.997 and 1.01 | locus YJL115W, strain asf1, hits give low values 1.03 | locus YJL129C, strain trk1, hits give low values 1.01 | locus YJL134W, strain LCB3, hits give low values 0.993 | locus YJL154C, strain vps35, hits give low values 1.01 | locus YJL164C, strain tpk1, hits give low values 0.988 | locus YJL166W, strain qcr8, hits give low values 1.02 | locus YJL168C, strain set2, hits give low values 0.99 | locus YJL187C, strain SWE1 (second series), hits give low values 0.989 | locus YJL187C, strain SWE1, hits give low values 1.01 | locus YJR043C, strain POL32, hits give low values 0.981 | locus YJR066W, strain TOR1, hits give low values 0.949

Reference: PubChem BioAssay AID1159580 (chemical genetic matrix, 2015)
